“And” between values parts separate entries of the source, which are not always exact repeats. Equal entries are not always repeated. Records with an inconclusive call do not appear. Where a structure was tested more than once in an assay, its records may differ in their call. The source made the active and inactive calls. The calls were made as follows, unless noted: active = hit-call score of the fitted dose curve at least 0.9, where 1 is the maximum; inactive = score below 0.9.
How the values were obtained:
[1] = CCTE_Mundy_HCI_Cortical_NOG_NeuriteLength: CCTE's Neurite Outgrowth Assay in rat cortical cells for Neurite Length, Mundy Lab (AID 2284213);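 also: neurites imaged about 48 to 50 h after chemical exposure began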
How it was run: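 First, rat primary cortical cells were plated and, 2 h later, given test chemical as a 1/10 dilution. Finally, βIII-tubulin immunostaining enabled automated imaging of neurite length.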

[2] = CCTE_Mundy_HCI_Cortical_Synap_Neur_Matur_NeuriteLength: CCTE's Synaptogenesis and Neurite Maturation Assay in rat cortical cells for Neurite Length, Mundy Lab (AID 2284214)
How it was run: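 Neurite length quantified by automated high-content imaging of MAP2, synaptophysin and Hoechst staining. Rat cortical cells received chemical from DIV 7 to DIV 12 […], glial growth arrested by AraC at DIV 5; DMSO baseline.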

[3] = CCTE_Mundy_HCI_Cortical_Synap_Neur_Matur_NeuriteSpotCountPerNeuron: CCTE's Synaptogenesis and Neurite Maturation Assay in rat cortical cells for Neurite Spot Count per Neuron Count, Mundy Lab (AID 2284215)
How it was run: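 Rat primary cortical cultures given AraC at DIV 5, dosed from DIV 7 to DIV 12 with media change. Fixed, stained for MAP2, synaptophysin and Hoechst; neurite-associated synaptophysin puncta per neuron quantified by high-content imaging versus DMSO.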

[4] = TAMU_PeakParms_SingleDonor1434_Chronotropy: Texas A&M University (TAMU) 1.5-hr Human Induced Pluripotent Stem Cell (iPSC)-derived Cardiomyocytes Calcium (Ca+2) Flux Assay for Cardiotoxicity: Chronotropy (changes in peak frequency) (AID 2284217); details: actives raise or lower the signal
How it was run: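 Beat frequency of single-donor iPSC cardiomyocytes was recorded through a calcium-sensitive dye 1.5 hours after exposure to four concentrations up to 100 uM. An EC05 point of departure was derived.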

[5] = CCTE_Mundy_HCI_Cortical_Synap_Neur_Matur_SynapseCount: CCTE's Synaptogenesis and Neurite Maturation Assay in rat cortical cells for Synapse Count, Mundy Lab (AID 2284218)
How it was run: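 High-content imaging of synaptophysin puncta per MAP2-positive neuron (Hoechst nuclei) in rat cortical cells exposed DIV 7–12 after glial arrest with AraC at DIV 5; decrease relative to DMSO scored.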

[6] = CCTE_Mundy_HCI_hN2_NOG_NeuriteLength: CCTE's Neurite Outgrowth Assay in human hN2 cells for Neurite Length, Mundy Lab (AID 2284220; active = hit-call score of the fitted dose curve at least 0.9, where 1 is the maximum)
How it was run: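 Read-out is neurite length from high-content imaging of βIII-tubulin/Alexa Fluor-488-labelled neurons, referenced to DMSO controls.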

[7] = CCTE_Mundy_HCI_hN2_NOG_NeuronCount: CCTE's Neurite Outgrowth Assay in human hN2 cells for Neuron Count, Mundy Lab (AID 2284221; active = hit-call score of the fitted dose curve at least 0.9, where 1 is the maximum)
How it was run: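 Read-out is the number of betaIII-tubulin-positive neurons imaged by automated high-content analysis, with DMSO as negative control.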

[8] = CCTE_Mundy_HCI_Cortical_Synap_Neur_Matur_CellBodySpotCount: CCTE's Synaptogenesis and Neurite Maturation Assay in rat cortical cells for Cell Body Spot Count, Mundy Lab (AID 2284223)
How it was run: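 Primary rat cortical cultures, AraC added at DIV 5; dosed DIV 7 through DIV 12 […]. Fixed, stained for MAP2 and synaptophysin with Hoechst; cell body-associated synaptophysin puncta per neuron counted by high-content imaging, loss vs DMSO.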

[9] = CCTE_Mundy_HCI_hNP1_Pro_ResponderAvgInten: CCTE's Proliferation Assay in human neuroprogenitor cells, Mundy Lab (AID 2284224; active = hit-call score of the fitted dose curve at least 0.9, where 1 is the maximum;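 also: human neural progenitor cells hNP1 derived from WA09 embryonic stem cells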)
How it was run: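 Proliferation read as average intensity of BrdU-positive cells, imaged at 26.25 h post-dosing: chemical exposure started after 40–44 h culture, BrdU during final 4 h, paraformaldehyde fixation. Positive-direction fit relative to DMSO.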

[10] = UKN4_HCS_LUHMES_cell_viability: Viability Assessment in the University of Konstanz (UKN) Leist Lab Neurite Outgrowth Assay in human LUHMES cells (UKN4) (AID 2284232)
How it was run: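 Viability was read by high-content imaging of calcein-AM/H-33342-stained cells after 24 h toxicant exposure, staining included. Cells: human LUHMES on day 2 of dopaminergic differentiation, dosed shortly after attachment; DMSO baseline, bidirectional curve fitting.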

[11] = UKN2_HCS_IMR90_cell_viability: Viability Assessment in the University of Konstanz (UKN) Leist Lab Neural Crest Cell Migration Assay in human induced IMR90 Pluripotent Stem Cells (UKN2) (AID 2284233);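 also: cells exposed to compound for 24 h after a 24 h migration phase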
How it was run: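 Viability read as calcein-AM fluorescence by high-content imaging, Hoechst co-stain, 30 min. Human iPSC (IMR90) neural crest cells had migrated 24 h into stopper-defined gaps before 24 h chemical exposure. Fitted bidirectionally relative to DMSO.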

[12] = TAMU_HCS_1.5hr_SingleDonor1434_Cytotoxicity: Cytotoxicity Assessment using High-content Screening (HCS) Fluorescent Imaging for the Texas A&M University (TAMU) 1.5-hr Human Induced Pluripotent Stem Cell (iPSC)-derived Cardiotoxicity Assay (AID 2284234; active = hit-call score of the fitted dose curve at least 0.9, where 1 is the maximum)
How it was run: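 Nuclear counts from Hoechst 33342 imaging define cytotoxicity here, with EC10 (10% cell-count loss relative to DMSO) as point of departure. iPSC cardiomyocytes received 0.2-100 uM test chemical in 0.5% DMSO for 1.5 h at 37 C.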

[13] = CCTE_Mundy_HCI_Cortical_NOG_NeuronCount: CCTE's Neurite Outgrowth Assay in rat cortical cells for Neuron Count, Mundy Lab (AID 2284236; active = hit-call score of the fitted dose curve at least 0.9, where 1 is the maximum;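 also: neurons counted by imaging betaIII-tubulin and Hoechst stained cortical cells; cells exposed to compound for about 48 hours before fixation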)
How it was run: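 Read-out: neuron number by high-content imaging of betaIII-tubulin (Alexa Fluor-488) and Hoechst-labelled rat primary cortical cells.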

[14] = CCTE_Mundy_HCI_Cortical_NOG_BPCount: CCTE's Neurite Outgrowth Assay in rat cortical cells for Branch Point Count, Mundy Lab (AID 2284237);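 also: branch points counted about two days after chemical exposure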
How it was run: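 Measured 50.33 h after dosing, this morphology endpoint uses rat primary cortical cultures labelled for betaIII-tubulin. Branch points are quantified by high-content imaging, with DMSO as negative control and baseline.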

[15] = CCTE_Mundy_HCI_hNP1_Casp3_7: CCTE's Caspase-Glo 3/7 Assay in human neuroprogenitor cells for Apoptosis, Mundy Lab (AID 2284240)
How it was run: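 Luminescent caspase-3/7 readout, 26.5 h post-dose, in human neural progenitor cells from WA09 embryonic stem cells. Cells grew 40–44 h at 37 °C, 5% CO2 before chemical addition. Activity analysed as signal increase over DMSO baseline.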

[16] = CCTE_Mundy_HCI_hNP1_CellTiter: CCTE's Cell Titer-Glo 2 Assay in human neuroprogenitor cells for Viability, Mundy Lab (AID 2284241; active = hit-call score of the fitted dose curve at least 0.9, where 1 is the maximum;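 also: a hit is a drop in ATP luminescence versus DMSO meaning reduced viability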)
How it was run: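 Viability read as luminescent ATP content (CellTiter-Glo, 30 min room temperature) twenty-four hours after dosing, relative to DMSO. Cells: WA09-derived hNP1 neuroprogenitors on poly-L-ornithine/laminin, plated 40 to 44 hours before chemical.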

[17] = CCTE_Mundy_HCI_Cortical_Synap_Neur_Matur_NeuronCount: CCTE's Synaptogenesis and Neurite Maturation Assay in rat cortical cells for Neuron Count, Mundy Lab (AID 2284242; active = hit-call score of the fitted dose curve at least 0.9, where 1 is the maximum;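 also: hits reduce neuron count versus DMSO baseline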)
How it was run: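 Neuron counts come from automated high-content imaging of Hoechst nuclei and MAP2/synaptophysin immunostaining at DIV 12, with loss of signal judged against DMSO. Cultures of rat cortical cells had glial growth arrested by AraC at DIV 5; chemical exposure began DIV 7.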

[18] = IUF_NPC2c_oligodendrocyte_migration_120hr: Leibniz Research Institute for Environmental Medicine (IUF) 120-hour Neural Progenitor Cell Migration Assay for Oligodendrocyte Migration (NPC2c) (AID 2284297);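 also: O4-positive oligodendrocyte migration distance divided by radial glia migration distance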
How it was run: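 Human fetal neural progenitor spheres (0.3 mm) are plated on poly-D-lysine/laminin in N2 differentiation medium and exposed for 120 h, with half-medium renewal at day 3. Oligodendrocyte (O4+) migration distance comes from ICC imaging, normalised to radial glia migration.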

[19] = IUF_NPC2a_radial_glia_migration_120hr: Leibniz Research Institute for Environmental Medicine (IUF) 120-hour Neural Progenitor Cell Migration Assay for Radial Glia Migration (NPC2a) (AID 2284298)
How it was run: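 Human fetal-cortex neural progenitor spheres (0.3 mm) plated on poly-D-lysine/laminin in N2 differentiation medium, exposed 120 h at 37C with half-medium renewal at day 3. Radial glia migration distance (um) measured from Hoechst-stained nuclei images; DMSO baseline.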

[20] = IUF_NPC2a_radial_glia_migration_72hr: Leibniz Research Institute for Environmental Medicine (IUF) 72-hour Neural Progenitor Cell Migration Assay for Radial Glia Migration (NPC2a) (AID 2284299)
How it was run: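 Radial glia migration (µm, sphere core edge to migration front, four directions averaged) from brightfield images at 72 h; hNPC spheres differentiating on PDL/laminin in N2 medium, compound exposure at 7 concentrations from plating.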

[21] = IUF_NPC2b_neuronal_migration_120hr: Leibniz Research Institute for Environmental Medicine (IUF) 120-hour Neural Progenitor Cell Migration Assay for Neuron Migration (NPC2b) (AID 2284300)
How it was run: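 0.3 mm hNPC spheres on poly-D-lysine/laminin in N2 differentiation medium exposed 120 h, half-medium refresh day 3; 7 concentrations, DMSO max 0.1%. Neuron (TUBB3) distance from sphere core by ICC imaging, normalised to radial glia migration.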

[22] = IUF_NPC3_neuronal_differentiation_120hr: Leibniz Research Institute for Environmental Medicine (IUF) 120-hour Neuronal Differentiation Assay (NPC3) (AID 2284301)
How it was run: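 hNPC spheres, PDL/laminin, DMEM/F12 3:1 + 1% N2, 37C, 5% CO2; 7 concentrations + solvent control, 5 d exposure, half-change day 3. Fix 120 h; TUBB3/Hoechst ICC, CNN neuron calling; % neurons vs nuclei, DMSO-normalized.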

[23] = IUF_NPC4_neurite_area_120hr: Leibniz Research Institute for Environmental Medicine (IUF) 120-hour Neuronal Morphology Assay for Neurite Area (NPC4) (AID 2284305; active = hit-call score of the fitted dose curve at least 0.9, where 1 is the maximum)
How it was run: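 hNPC spheres on PDL/laminin, N2 medium, 37C/5% CO2; dosed day 0, half-medium refresh day 3; fixed 120 h; TUBB3/Hoechst ICC, high-content imaging; neurite area = mean pixels per neuron (nuclei excluded); DMSO baseline, max 0.1%.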

[24] = IUF_NPC2-5_cytotoxicity_72hr: Cytotoxicity Assessment at 72 hours in the Leibniz Research Institute for Environmental Medicine (IUF) Neural Progenitor Cell Migration and Differentiation Assay for Cytotoxicity (NPC2-5) (AID 2284306; active = hit-call score of the fitted dose curve at least 0.9, where 1 is the maximum;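 also: LDH release into supernatant measured by resorufin fluorescence marking membrane damage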)
How it was run: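 hNPC spheres (0.3 mm), PDL/laminin, DMEM/F12 3:1 + 1% N2; cpd from d0, 7 concs + SC, DMSO max 0.1%; half-medium refresh d3. Readout: supernatant LDH via resorufin fluorescence (RFU), 72 h; gain-of-signal fit.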

[25] = IUF_NPC2-5_cytotoxicity_120hr: Cytotoxicity Assessment at 120 hours in the Leibniz Research Institute for Environmental Medicine (IUF) Neural Progenitor Cell Migration and Differentiation Assay (NPC2-5) (AID 2284307; active = hit-call score of the fitted dose curve at least 0.9, where 1 is the maximum;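 as to AC50: LDH released into supernatant as membrane damage marker via resorufin fluorescence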)
How it was run: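 Human fetal (GW 16-19) neural progenitor spheres (0.3 mm) plated on poly-D-lysine/laminin in N2 differentiation medium, exposed 120 h with half-medium renewal at day 3; 7 concentrations plus solvent control, DMSO ≤0.1%. LDH release in supernatant read by resorufin fluorescence.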

[26] = IUF_NPC2-5_cell_number_120hr: Cell Number Assessment at 120 hours in the Leibniz Research Institute for Environmental Medicine (IUF) Neural Progenitor Cell Migration and Differentiation Assay (NPC2-5) (AID 2284308);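 also: count of Hoechst-stained nuclei in migration zone around plated human neural progenitor spheres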
How it was run: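 Human fetal neural progenitor spheres (0.3 mm) plated on poly-D-lysine/laminin in N2 differentiation medium, exposed five days across 7 concentrations with half-medium refresh at day 3. Hoechst-positive nuclei counted in migration area at 120 h, relative to DMSO.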

[27] = IUF_NPC2-5_viability_120hr: Viability Assessment at 120 hours in the Leibniz Research Institute for Environmental Medicine (IUF) Neural Progenitor Cell Migration and Differentiation Assay (NPC2-5) (AID 2284312)
How it was run: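 Human fetal neural progenitor spheres (0.3 mm) plated on poly-D-lysine/laminin in N2 differentiation medium, exposed 120 h with half-medium refresh at day 3. Viability by alamar blue resazurin fluorescence; 7 concentrations, DMSO max 0.1%.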

[28] = CCTE_Mundy_HCI_iCellGluta_NOG_NeuriteLength: CCTE's Neurite Outgrowth Assay in iCellGluta cells for Neurite Length, Mundy Lab (AID 2284318; active = hit-call score of the fitted dose curve at least 0.9, where 1 is the maximum)
How it was run: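 Automated high-content imaging of betaIII-tubulin (Alexa Fluor-488) and Hoechst-stained cells gave neurite length, normalized to the DMSO baseline.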

[29] = TAMU_PeakParms_SingleDonor1434_Asystole: Texas A&M University (TAMU) 1.5-hr Human Induced Pluripotent Stem Cell (iPSC)-derived Cardiomyocytes Calcium (Ca+2) Flux Assay for Cardiotoxicity: Asystole (quiescence of beating) (AID 2284328; active = hit-call score of the fitted dose curve at least 0.9, where 1 is the maximum)
How it was run: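 Donor 1434 iPSC-cardiomyocytes exposed 90 min at 37C, 5% CO2, to 0.2, 1, 10 and 100 uM in 0.5% DMSO. Ca2+ dye fluorescence gave average peak frequency; POD is EC95, a 95% beat-rate drop versus controls.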

[30] = IUF_NPC1_cytotoxicity_72hr: Cytotoxicity Assessment at 72 hours in the Leibniz Research Institute for Environmental Medicine (IUF) Neural Progenitor Cell Proliferation Assay (NPC1) (AID 2284332; active = hit-call score of the fitted dose curve at least 0.9, where 1 is the maximum;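 also: rising LDH signal means more cytotoxicity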)
How it was run: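 Cytotoxicity by LDH membrane-integrity assay on medium supernatants, fluorescence via resazurin reduction, after 3-day single exposure of primary hNPC spheres at 37C, pH 7.2-7.6 with growth factors. Fitted upward against baseline.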

[31] = CCTE_Mundy_HCI_iCellGluta_NOG_NeuronCount: CCTE's Neurite Outgrowth Assay in iCellGluta cells for Neuron Count, Mundy Lab (AID 2284340; active = hit-call score of the fitted dose curve at least 0.9, where 1 is the maximum;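 also: cells fixed about 48 h after compound addition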)
How it was run: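 Neuron count read by automated high-content imaging of Hoechst 33342 and betaIII-tubulin/Alexa Fluor-488 labelling in human iPSC glutamatergic neurons. Activity fitted relative to DMSO.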

Measured: AC50

[CH3][Hg][Cl]
inactive: [8] | [18] | [21] | [24] | [25] | [27] | [29] | [30]
active: [1] 222 nM and 316 nM | [2] 428 nM | [3] 576 nM | [4] 21200 nM | [5] 582 nM | [6] 99 nM | [7] 172 nM | [9] 2120 nM | [10] 381 nM | [11] 5000 nM | [12] 8350 nM | [13] 708 nM and 631 nM | [14] 244 nM | [15] 1150 nM | [16] 9570 nM | [17] 850 nM | [18] 128 nM | [19] 1.05 µM and 160 nM | [20] 1.11 µM and 255 nM | [21] 138 nM | [22] 325 nM and 124 nM | [23] 629 nM and 78.3 nM | [25] 275 nM | [26] 823 nM and 130 nM | [27] 276 nM | [28] 76.3 nM | [31] 80.6 nM

Reference: PubChem BioAssay (EPA / NIEHS)
